The source of these data is PubChem BioAssay (Tox21).

Inconclusive results are not listed. More than one record can exist for a structure, and the calls need not agree. Active and inactive are the calls of the source. Calls come from the whole dose curve; as a rule, active = well fitted activation curve with a large enough effect in the repeat runs; inconclusive = weak or mixed curves; inactive = no such curve, though single readings can be large or run the other way.
% is set by controls: 0 for no effect and ±100 for the full control effect; potency is the fitted concentration of half-maximal effect.

Chain of Nuclear receptor subfamily 1 group I member 2 (Homo sapiens) (O75469 whole entry, looked up): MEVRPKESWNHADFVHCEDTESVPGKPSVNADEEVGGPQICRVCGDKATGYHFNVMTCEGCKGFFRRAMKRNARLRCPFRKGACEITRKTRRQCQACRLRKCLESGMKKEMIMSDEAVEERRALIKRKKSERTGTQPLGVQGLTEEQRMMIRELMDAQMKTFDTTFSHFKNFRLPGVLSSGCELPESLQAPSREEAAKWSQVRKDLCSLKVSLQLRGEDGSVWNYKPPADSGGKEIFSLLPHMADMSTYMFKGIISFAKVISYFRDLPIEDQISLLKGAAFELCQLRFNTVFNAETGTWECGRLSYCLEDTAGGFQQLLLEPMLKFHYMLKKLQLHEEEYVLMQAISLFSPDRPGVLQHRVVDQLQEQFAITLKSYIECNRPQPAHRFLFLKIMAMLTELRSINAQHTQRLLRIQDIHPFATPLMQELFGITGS

The experiment deals with Nuclear receptor subfamily 1 group I member 2 (Homo sapiens) (UniProt O75469). The experiment can be described thus: Human pregnane X receptor (PXR) small molecule agonists, qHTS assay (AID 1346982). Note: nearly all actives have a fitted effect of over 35% in size. The following applies: PXR-Luc HepG2, CYP3A4 luciferase reporter, 24 h; series mostly up to 92.4 µM; activation: at the top concentration. The source says:
National Center for Advancing Translational Sciences [NCATS]
NIH Chemical Genomics Center [NCGC]
U.S. Environmental Protection Agency [EPA]
National Institutes of Environmental Health Sciences [NIEHS]
National Toxicology Program [NTP]
The human pregnane X receptor (hPXR) regulates the expression of several drug metabolizing enzymes and induction of these proteins is a major mechanism for developing drug resistance in cancer. One such key enzyme catalyzing the drug metabolism is cytochrome P450 3A4 (CYP3A4). Changes in CYP3A4 expression affect drug metabolism, thereby reducing the therapeutic efficacy and altering toxicological response to a drug and which finally causes adverse drug interaction. To screen Tox21 libraries for compounds that activate hPXR-mediated CYP3A4 gene expression, PXR-Luc HepG2 cells were used.
PXR-Luc HepG2 cells were dispensed at 2,000 per well in 5uL of assay medium containing 5% charcoal-stripped FBS into white solid bottom 1536-well plates (Corning Life Sciences, Corning, NY) using a Multidrop Combi (Thermo Scientific, Waltham, MA) dispenser. The assay plates were incubated at 37 C and 5% CO2 for 5hr, and then 23nL of compounds dissolved in DMSO and positive control were transferred using a Pintool station (Wako, San Diego, CA). The assay plates were incubated at 37C and 5% CO2 for 24hr. For luciferase read, 4uL of ONE-Glo reagent (Promega Corporation, Madison, WI) was added to each well of the assay plates using Flying Reagent Dispenser (FRD, Aurora Discovery, San Diego, CA) and incubated the assay plates at room temperature for 30min. The luminescence signal was quantified using a ViewLux plate reader (Perkin Elmer, Shelton, CT).
(In general: qHTS replaces the single test concentration by a dilution series.)
Take `Cc1ccc(N)cc1C`: the Potency is 49 µM (active). For the compound `CC1Sc2c(C(=O)O)c(=O)c3cc(F)c(N4CCNCC4)cc3n21` (stereo not given), the “activation” value is -2.45% [at 42.5 µM] (inactive). For the compound `CNC(C)Cc1ccccc1OC` (stereo not given), the “activation” value is -3.87% [at 42.5 µM] (inactive). Consider `Brc1ccc(Oc2ccccc2)cc1`, for which the “activation” value was -4.54% (inactive). On to `CC1(C)CCC(Cc2ccc(Cl)cc2)C1(O)Cn1cncn1` (stereo not given), for which the Potency was 9.69 µM (active). `NC(=O)CI`: the Potency was 69.1 µM (active). With `COc1ccc(-c2ccccc2)cc1NNC(=O)OC(C)C`, the Potency is 71.5 µM (active). On the same count and under the same terms, under `O=C(O)c1ccccc1C(=O)Nc1cccc2ccccc12` stands 38.6 µM (active). Take `O=[N+]([O-])c1ccccc1CCl`: the Potency is 0.0039 µM (active). The same measure, in the same setting: under `CC(C)(C)c1cc([N+](=O)[O-])cc([N+](=O)[O-])c1O` stands 19.3 µM (active). For the compound `CCBr`, the “activation” value is 21.2% (inactive). On the same count and under the same terms, the result for `CN1[C@@H]2CC[C@H]1CC(OC(=O)c1cc(Cl)cc(Cl)c1)C2` (stereo not given in full) reads -2.19% [at 42.5 µM] (inactive); that for `Cc1ccccc1CCl`, 2.44% (inactive). With `CCOP(=O)(OCC)SCCSCC`, the Potency is 58.3 µM (active).

As to `CC(Cl)Cl`, the “activation” value is 2.26% (inactive). On to `CCOP(=O)(OCC)O/C(=C/Cl)c1ccc(Cl)cc1Cl`, for which the Potency is 4.86 µM (active). Turning to `CO/C=C(/C(=O)OC)c1ccccc1COc1cccc(C(F)(F)F)n1`, the Potency is 34.3 µM (active). On to `COC(C)(C)CCC[C@H](C)C/C=C/C(C)=C/C(=O)OC(C)C`, for which the Potency is 24.3 µM (active). As to `N#CCc1ccccc1`, the “activation” value is -2.65% (inactive). Still for that read-out and setting: the result for `CCC(Br)(CC)C(=O)NC(N)=O` reads 8.75% (inactive). Take `CCCN(CC1CC1)c1c([N+](=O)[O-])cc(C(F)(F)F)cc1[N+](=O)[O-]`: the Potency is 19.3 µM (active). For `Clc1cccc2ccccc12`, the “activation” value was -0.487% (inactive). For the compound `CCOP(=S)(OCC)Oc1nc(Cl)c(Cl)cc1Cl`, the Potency is 17.3 µM (active) and inactive. With `O=S1OC[C@@H]2[C@H](CO1)[C@]1(Cl)C(Cl)=C(Cl)[C@@]2(Cl)C1(Cl)Cl` (stereo not given in full), the Potency was 30.6 µM (active). For `CNP(=O)(OC)Oc1ccc(C(C)(C)C)cc1Cl` (stereo not given), the Potency is 17.2 µM (active). As for `Cc1c(F)c(F)c(COC(=O)C2C(/C=C(\Cl)C(F)(F)F)C2(C)C)c(F)c1F` (stereo not given), the Potency is 13.7 µM (active). For the compound `CCN(C)N=O`, the “activation” value is 5.24% (inactive). As for `CCOP(=S)(OCC)SCn1nnc2ccccc2c1=O`, the Potency was 6.86 µM (active). Regarding `O=C(O)C(F)(F)C(F)(F)C(F)(F)C(F)(F)C(F)(F)C(F)(F)C(F)(F)C(F)(F)C(F)(F)F`, the “activation” value is -24.6% (inactive).

Turning to `COc1nn(CSP(=S)(OC)OC)c(=O)s1`, the Potency was 54.5 µM (active). On to `CCOP(=S)(Oc1ccc([N+](=O)[O-])cc1)c1ccccc1` (stereo not given), for which the “activation” value was 22.6% (inactive).

On to `Cc1cc(=O)[nH]o1`, for which the “activation” value was -9.34% (inactive). In the case of `CO[C@@H]1[C@H](OC(=O)NC(=O)CCl)CC[C@]2(CO2)[C@H]1[C@@]1(C)O[C@@H]1CC=C(C)C`, the Potency was 10.6 µM (active).

As to `COP(=S)(OC)Oc1ccc([N+](=O)[O-])cc1Cl`, the “activation” value was 18.1% (inactive).

With `CC(C)=CCOc1c2occc2cc2ccc(=O)oc12`, the “activation” value is 17.3% [at 42.5 µM] (inactive). For `O=NN1CCNCC1`, the “activation” value was -3.71% (inactive).

Turning to `O=C(OC1CCCCC1)c1ccccc1C(=O)OC1CCCCC1`, the Potency was 5.74 µM (active). For the compound `c1cc2ccc3cccc4ccc(c1)c2c34`, the Potency is 25.5 µM (active). Turning to `Sc1ccccc1Cl`, the “activation” value was -5.54% [at 42.5 µM] (inactive). On the same count and under the same terms, under `N#C/C(N)=C(/N)C#N` stands 19.7% (inactive).
